Inconclusive results are not listed. Activity calls are given as the source filed them. The call rests on the fitted dose curve.
biological target: Muscarinic acetylcholine receptor M1 (Homo sapiens) (UniProt P11229); experiment: Cholinergic receptor muscarinic 1 (CHRM1) small molecule antagonists, cell-based qHTS assay (AID 1963588); conditions: CHRM1-CHO antagonist mode, calcium flux fluorescence; series mostly up to 61.5 µM; activity, negative = inhibition: at the top concentration; further: nearly all actives have a fitted effect of over 40% in size
Sequence (P11229 whole entry, looked up): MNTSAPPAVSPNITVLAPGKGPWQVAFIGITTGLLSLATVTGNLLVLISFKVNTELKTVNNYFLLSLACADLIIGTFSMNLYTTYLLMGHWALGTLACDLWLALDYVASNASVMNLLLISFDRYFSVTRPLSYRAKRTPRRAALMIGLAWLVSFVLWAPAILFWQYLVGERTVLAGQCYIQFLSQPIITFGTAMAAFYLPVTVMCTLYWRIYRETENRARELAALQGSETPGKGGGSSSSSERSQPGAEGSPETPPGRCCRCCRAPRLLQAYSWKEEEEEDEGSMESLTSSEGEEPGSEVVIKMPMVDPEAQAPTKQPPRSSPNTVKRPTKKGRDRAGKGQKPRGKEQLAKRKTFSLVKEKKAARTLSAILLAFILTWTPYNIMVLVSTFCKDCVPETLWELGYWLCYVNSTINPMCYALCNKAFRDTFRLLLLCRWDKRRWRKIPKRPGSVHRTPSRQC
Description: National Center for Advancing Translational Sciences [NCATS]
Division of Preclinical Innovation [DPI]
U.S. Environmental Protection Agency [EPA]
National Institutes of Environmental Health Sciences [NIEHS]
National Toxicology Program [NTP]
U.S. Food and Drug Administration [FDA]
The CHRM1 is a muscarinic receptor. This receptor plays a crucial role in learning and memory processes and has long been identified as a promising therapeutic target for the improvement of cognitive decline in Alzheimer's disease (AD). The CHRM1-CHO cell line stably expressing human muscarinic acetylcholine receptor M1 (CHRM1) can be used for screening agonists and antagonists of interactions between CHRM1 and its ligands. The CHRM1-CHO Calcium Flux Assay is a homogeneous fluorescence-based assay for detecting the intracellular calcium level using FDSS kinetic plate reader system.
Tox21 Assay Protocol Summary:
CHRM1-CHO cells were dispensed at 1000 cells/3uL/well in 1536-well black-clear bottom plates using a Multidrop Dispenser. After the assay plates were incubated at a 37 C/5% CO2 incubator for 18 h, 3 uL of Dye Loading Buffer was transferred to the assay plate by a Flying Reagent Dispenser. The assay plates were incubated at 37 C for 1h. For antagonist mode, 23 nL of compounds dissolved in DMSO, positive controls or DMSO only was transferred to the assay plate by a pin tool. After 5 min incubation at room temperature, 1.5 uL of acetylcholine at 50nM was added to each well. The fluorescence intensity in the plates was measured using FDSS 7000EX kinetic plate reader for 3 min at 1 sec intervals. Each test compound was measured at 15 concentrations in three independent runs.
On the % scale 0 is the no-effect control and ±100 the full control effect; potency means the concentration at half of the fitted maximal effect.

| SMILES | activity, negative = inhibition | Potency |
| --- | --- | --- |
| Nc1ccccc1-c1ccccc1 | 17% (inactive) |  |
| CC(C)COP(=O)(OCC(C)C)OCC(C)C | 14.3% (inactive) |  |
| CCC[CH2][Sn]([CH2]CCC)([CH2]CCC)[CH2]CCC | -2.09% (inactive) |  |
| Cc1ccccc1CO[C@@H]1C[C@@]2(C(C)C)CC[C@]1(C)O2 | 3.53% (inactive) |  |
| CC1(C)C(/C=C(\Cl)C(F)(F)F)C1C(=O)OC(C#N)c1cccc(Oc2ccccc2)c1 (stereo not given) | 3.09% (inactive) |  |
| Nc1ccccc1C(=O)OC/C=C/c1ccccc1 | -0.963% (inactive) |  |
| CCOC(=O)CCN(SN(C)C(=O)Oc1cccc2c1OC(C)(C)C2)C(C)C | -16.6% (inactive) |  |
| Cc1ncc(C[n+]2csc(CCO)c2C)c(N)n1 | 0.248% (inactive) |  |
| II | 0.699% (inactive) |  |
| ClCCCCCCCl | 6.97% (inactive) |  |
| CCOc1cc(C(C)(C)C)ccc1C1COC(c2c(F)cccc2F)=N1 (stereo not given) | 11.3% [at 28.3 µM] (inactive) |  |
| CN(C)C(=O)Nc1cccc(OC(=O)NC(C)(C)C)c1 | -4.51% (inactive) |  |
| CCCN1CCC[C@@H]2Cc3[nH]ncc3C[C@H]21 | -2.1% [at 28.3 µM] (inactive) |  |
| CCCSC(=O)N(CCC)CCC | -16.5% (inactive) |  |
| CC(C)c1c(CN(C)C(C)Cc2ccccc2)n(C)n(-c2ccccc2)c1=O (stereo not given) | -26% [at 28.3 µM] (inactive) |  |
| Brc1cccc(-c2ccccc2)c1 | 17.4% (inactive) |  |
| CCOc1ccc(C(C)(C)COCc2cccc(Oc3ccccc3)c2)cc1 | 19.2% (inactive) |  |
| O=[N+]([O-])c1ccc(Cl)c(Cl)c1Cl | -16.4% (inactive) |  |
| Nc1ccc([N+](=O)[O-])cc1 | -9.96% (inactive) |  |
| CC(=O)[O-].CC(=O)[O-].[Co+2] | -2.17% (inactive) |  |

| SMILES | activity, negative = inhibition | Potency |
| --- | --- | --- |
| N#CCCSCCC#N | 15.9% (inactive) |  |
| C[C@]12CC[C@H](O)C[C@H]1CC[C@@H]1[C@@H]2C[C@@H](O)[C@]2(C)[C@@H](C3=CC(=O)OC3)CC[C@]12O | 15.3% (inactive) |  |
| CCOC(=O)CBr | -2.76% (inactive) |  |
| CC(C)(N)Cc1ccc(Cl)cc1 | -2.58% [at 28.3 µM] (inactive) |  |
| CC1NCCOC1c1ccccc1 (stereo not given) | -19.4% [at 28.3 µM] (inactive) |  |
| Oc1ccc(I)cc1 | 0.392% (inactive) |  |
| N#CCCl | 6.9% (inactive) |  |
| CC(CC(C#N)(c1ccccc1)c1ccccc1)N(C)C (stereo not given) |  | 10.5 nM (active) |
| CCCCCCBr | -14.9% (inactive) |  |
| CCN(CC)C(=O)[C@@H]1C=C2c3cccc4[nH]cc(c34)C[C@H]2N(C)C1 | -20.7% [at 160 µM] (inactive) |  |
| CC(C)[N+](=O)[O-] | 7.01% (inactive) |  |
| CC(C)=CCOc1c2occc2cc2ccc(=O)oc12 | 12.6% [at 28.3 µM] (inactive) |  |
| NC(=O)C(Cl)(Cl)Cl | 9.43% (inactive) |  |
| CCCSP(=S)(OCC)Oc1ccc(Cl)cc1Cl (stereo not given) | -3.55% (inactive) |  |
| Nc1c(Cl)c(F)nc(OCC(=O)O)c1Cl | 15.6% (inactive) |  |
| Nc1nc(N)c(N)c(N)n1 | 6.83% (inactive) |  |
| CCCC[N+](CCCC)(CCCC)CCCC | 3.16% (inactive) |  |
| C[C@H](N)[C@H](O)c1ccc(O)c(O)c1 | 2.64% [at 28.3 µM] (inactive) |  |
| CCOC(=O)COc1ccc(Cl)cc1Cl | 12.1% (inactive) |  |
| O=C(C(Cl)(Cl)Cl)C(Cl)(Cl)Cl | 13.1% (inactive) |  |

Reference: PubChem BioAssay (Tox21)
